The panel holds about 83,000 compounds, 20% with a hit somewhere; the sample as a whole holds those more often.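 Values shown are percent growth following 48 h exposure of cells in 96-well plates to a single concentration of compound; below 10 was considered active.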 Values without a mark were called inactive. Activity calls are given as the source filed them.

Test systems include DU-145 prostate; K-562 leukemia; MALME-3M melanoma; MDA-MB-231 breast; RXF 393 renal; SF-268 CNS; SF-295 CNS; SF-539 CNS; UACC-257 melanoma; M14 melanoma.
Assay in all cases: NCI-60 one-dose screen, 48 h (100 = growth as untreated, 0 = no growth, -100 = all killed)
Common to all, as to conditions: 10 µM

For `NC1CCC(Nc2nc(NCc3ccc(-c4ccco4)nc3)c3ncn(C4CCCC4)c3n2)CC1` (stereo not given), the growth with DU-145 prostate was 6.46% (active); with K-562 leukemia it was 2.46% (active); in the assay with MALME-3M melanoma it was -40.6% (active); in the assay with MDA-MB-231 breast it was 3.81% (active); in the assay with RXF 393 renal it was -50.5% (active); in the assay on SF-268 CNS, 0.711% (active). Further, the growth was 0.17% (active) in the assay with SF-295 CNS, -25.7% (active) in the assay on SF-539 CNS, -8.84% (active) in the assay on UACC-257 melanoma and -23.5% (active) in the assay on M14 melanoma.
For `CCOC(=O)Cn1nnc(-c2ccc(OCc3ccccc3F)cc2)n1`, the growth in the assay on DU-145 prostate was 103%; in the assay on K-562 leukemia, 53%; with MALME-3M melanoma it was 36.9%; in the assay on MDA-MB-231 breast, 104%; in the assay with RXF 393 renal, 79.9%; with SF-268 CNS it was 82.8%. Further, the growth in the assay with SF-295 CNS is 91.7%; in the assay on SF-539 CNS it was 92.4%; with UACC-257 melanoma, 87.5%; in the assay with M14 melanoma, 75.1%.
On to `COc1ccc(COC(=O)CC(C)C)cc1`, for which the growth is 107% in the assay with DU-145 prostate; 96.1% with K-562 leukemia; 100% with MALME-3M melanoma; 106% in the assay on MDA-MB-231 breast; 101% in the assay with RXF 393 renal; 93% in the assay with SF-268 CNS. In addition, the growth in the assay on SF-295 CNS is 97.1%; with SF-539 CNS, 96.1%; in the assay on UACC-257 melanoma, 87.7%; in the assay on M14 melanoma, 99.6%.
Regarding `CCOC(=O)c1cc(-c2ccccc2)nc(N)n1`, the growth in the assay with DU-145 prostate was 107%; in the assay with K-562 leukemia it was 104%; with MALME-3M melanoma, 111%; in the assay with MDA-MB-231 breast, 97.4%; in the assay with RXF 393 renal, 93.7%; with SF-268 CNS, 106%. The growth with SF-295 CNS was 93.8%; with SF-539 CNS it was 94.5%; with UACC-257 melanoma, 101%; in the assay with M14 melanoma, 108%.
Take `COc1ccc(-c2nc(-c3nc4ccc(OC)cc4[nH]3)c3ccccn23)cc1`: the growth in the assay with DU-145 prostate is 71.9%; with K-562 leukemia it was 25.5%; in the assay with MALME-3M melanoma, 104%; in the assay with MDA-MB-231 breast, 83%; with RXF 393 renal it was 75.7%; with SF-268 CNS, 57.5%. For the same molecule, the growth in the assay on SF-295 CNS is 52%; with SF-539 CNS it was 90.2%; in the assay on UACC-257 melanoma, 92.9%; in the assay with M14 melanoma it was 77.5%.
With `CCOC(=O)Nc1ccc2c(c1)C(=O)N(CC)c1ccccc1O2`, the growth in the assay on DU-145 prostate is 7.48% (active); in the assay with K-562 leukemia, 8.79% (active); in the assay on MALME-3M melanoma, 68%; in the assay on MDA-MB-231 breast it was 20.2%; in the assay with RXF 393 renal, -4.5% (active); in the assay with SF-268 CNS it was 42.1%. Besides, the growth in the assay with SF-295 CNS is 3.36% (active); in the assay on SF-539 CNS, 4.79% (active); in the assay with UACC-257 melanoma it was 64.1%; in the assay with M14 melanoma, 11.1%.
On to `CC(C)=C1CCC(C)C/C1=N\N=C(N)N` (stereo not given), for which the growth in the assay with DU-145 prostate is 105%; with K-562 leukemia, 97.9%; in the assay with MALME-3M melanoma, 100%; with MDA-MB-231 breast it was 113%; with RXF 393 renal it was 107%; with SF-268 CNS, 99.2%. Further, the growth is 98.4% with SF-295 CNS, 104% in the assay on SF-539 CNS, 93.5% with UACC-257 melanoma and 102% in the assay with M14 melanoma.
Consider `CCc1c(C(=O)NCc2c(O)ccc3cccc(O)c23)[nH]c(C)c1C(C)=O`, for which the growth is 55.1% in the assay with DU-145 prostate; 16.8% with K-562 leukemia; 37.4% with MALME-3M melanoma; 48.3% with MDA-MB-231 breast; 58.8% with RXF 393 renal; 31.1% in the assay with SF-268 CNS. For the same molecule, the growth in the assay on SF-295 CNS is 11.8%; in the assay with SF-539 CNS, 56.3%; with UACC-257 melanoma, 35%; in the assay on M14 melanoma, 30.9%.
For `CCCCCCCCCCCCc1ccc(C(=O)/C=C/C(=O)O)cc1`, the growth with DU-145 prostate was 89.8%; in the assay on K-562 leukemia it was -5.52% (active); with MALME-3M melanoma, 69.1%; in the assay with MDA-MB-231 breast, 29.4%; in the assay on RXF 393 renal, 80.8%; with SF-268 CNS, 100%. Further, the growth was 80.2% with SF-295 CNS, 76.5% in the assay with SF-539 CNS, 96.1% in the assay with UACC-257 melanoma and 62.1% in the assay on M14 melanoma.
On to `COc1cccc(C(=O)NNc2nc(N3CCOCC3)nc(N3CCN(C(c4ccccc4)c4ccccc4)CC3)n2)c1`, for which the growth in the assay on DU-145 prostate was 87.2%; with K-562 leukemia, 63.5%; in the assay on MALME-3M melanoma, 91.7%; in the assay with MDA-MB-231 breast, 86.3%; in the assay on RXF 393 renal, 69.4%; in the assay on SF-268 CNS, 71.5%. Besides, the growth is 87.3% in the assay with SF-295 CNS, 93.6% with SF-539 CNS, 90.9% in the assay with UACC-257 melanoma and 114% in the assay on M14 melanoma.
Regarding `Cc1ccc(C)c2c1sc1nc3n[nH]c(N)c3c(=N)n12`, the growth in the assay with DU-145 prostate was 111%; in the assay with K-562 leukemia, 98.3%; with MALME-3M melanoma, 128%; in the assay on MDA-MB-231 breast, 101%; with RXF 393 renal, 112%; with SF-268 CNS it was 109%. Moreover, the growth was 106% in the assay on SF-295 CNS, 101% in the assay on SF-539 CNS, 104% with UACC-257 melanoma and 108% in the assay with M14 melanoma.
`COc1ccc(/C=C2\SC(=S)N(CCCN3CCOCC3)C2=O)c(OC)c1`: the growth was 100% with DU-145 prostate; 83.8% with K-562 leukemia; 118% in the assay on MALME-3M melanoma; 96.9% in the assay with MDA-MB-231 breast; 108% in the assay on RXF 393 renal; 104% with SF-268 CNS. Moreover, the growth with SF-295 CNS is 107%; in the assay with SF-539 CNS, 104%; in the assay with UACC-257 melanoma it was 102%; in the assay on M14 melanoma, 95.6%.
For the molecule `Cc1ccc(C(=O)O)c(N)c1C`, the growth with DU-145 prostate is 101%; in the assay with K-562 leukemia, 92.1%; in the assay with MALME-3M melanoma it was 85.7%; in the assay with MDA-MB-231 breast, 118%; in the assay with RXF 393 renal it was 111%; with SF-268 CNS, 95.9%. Further, the growth was 92.6% with SF-295 CNS, 103% in the assay with SF-539 CNS, 108% with UACC-257 melanoma and 96.4% in the assay with M14 melanoma.
